High-throughput results from PubChem.
Only some compounds are listed: those with a hit (about 5.7% of all), similar ones and a draw of the others.
RORg inh = blocks mouse ROR gamma transcriptional activity | P51450 | Drosophila S2 Gal4-RORgamma UAS-luciferase reporter, 20 h | Potency, µM (titrated, usually from 53.6 µM), hits mostly inhibitors | 5.4% of 310,000 active | AID 2551; also: nearly all actives have a fitted effect of over 60% in size
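Compounds are pin-transferred onto Drosophila Schneider cells expressing a copper-inducible Gal4–ROR gamma transactivation domain fusion. After 1 hr, copper sulfate is added to 700 uM final; luciferase is read 20 hr later.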
VP16 counter = counter-screen for ROR gamma inhibitors: Gal4-VP16 reporter | AID 2546 | Potency, µM (titrated, usually from 53.6 µM), usual class: inhibitors | 3.5% of 310,000 active | Drosophila S2 Gal4-VP16 UAS-luciferase, luminescence, 20 h;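 also: Gal4-VP16 expression switched on by copper sulfate through the metallothionein promoter; nearly all actives have a fitted effect of over 50% in size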
NPSR antag = neuropeptide S receptor (human) antagonism, cAMP; Q6W5P4; CHO-NPSR cells, cAMP TR-FRET, antagonist mode; Potency, µM (series often up to 38.3 µM), most hits filed as inhibitors; 1% of 220,000 active; also: nearly all actives have a fitted effect of over 50% in size
Target sequence (Q6W5P4 whole entry, looked up): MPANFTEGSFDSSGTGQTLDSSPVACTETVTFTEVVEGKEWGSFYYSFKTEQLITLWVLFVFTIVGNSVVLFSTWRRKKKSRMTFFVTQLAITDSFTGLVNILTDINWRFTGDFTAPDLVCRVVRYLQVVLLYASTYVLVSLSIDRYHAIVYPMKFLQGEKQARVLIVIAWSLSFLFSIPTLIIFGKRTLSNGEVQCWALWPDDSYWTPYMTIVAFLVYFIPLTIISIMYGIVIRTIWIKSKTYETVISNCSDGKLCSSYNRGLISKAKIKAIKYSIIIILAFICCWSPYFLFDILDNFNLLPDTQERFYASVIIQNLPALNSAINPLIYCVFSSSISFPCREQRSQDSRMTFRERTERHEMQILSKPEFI
B2AR arrestin = beta2AR (human) beta-arrestin recruitment activity. P07550. 0.02% of 330,000 active. Potency, µM (doses to about 46.1 µM), actives largely listed as activators. beta-arrestin recruitment to beta2AR, cell-based reporter. AID 492947; also: nearly all actives have a fitted effect of over 65% in size
Numbers stand for hits; - = inactive; ? = inconclusive; . = no result given; [ ] = dose if it differs, or a comment. Calls follow the shape of the dose curve; as a rule, active = well fitted curve in the direction sought with a large enough effect; inconclusive = small, poorly fitted or top-dose-only effect, or another doubt; inactive = no such curve, though single readings can be large; an effect the other way counts as inactive or inconclusive.

SMILES	RORg inh	VP16 counter	NPSR antag	B2AR arrestin
COc1ccc(NC(=S)NCc2ccc(F)cc2)c(OC)c1	12.6µM	?	.	-
CCN(CC)c1ccc(/C=N/NC(=O)c2ccoc2C)cc1	20µM	?	?	-
CCCN(CC(=O)Nc1ccccc1C)C(=O)C1CC(=O)N(Cc2ccccc2)C1 (centres undefined)	.	.	.	-
COc1cccc(NC(=S)N2CCCC2)c1	-	-	-	-
CO[C@@H]1COC(=O)[C@H](C)NC(=O)C/C=C\[C@@H](C)[C@H](OC)COC(=O)[C@H](C)NC(=O)C/C=C\[C@H]1C	-[10 µM]	-[10 µM]	.	.
CCCCc1ccc(NC(=S)N2CCCC2)cc1	11.2µM	10µM	.	-
Cc1ccc2oc(-c3ccccc3)c(O)c(=O)c2c1	6.31µM	14.1µM	.	.
Cc1cccn2c(=O)c3cc(C(N)=S)c(=N)n(CCCOC(C)C)c3nc12	-	-	?	-
CC(C)n1c(-c2ccc(C(C)(C)C)cc2)n[nH]c1=S	4.5µM	10µM	-	-
COc1cc(C)c(NC(=S)Nc2cccc(Cl)c2C)cc1OC	13µM	?	-	-
O=C1O[C@@H]([C@@H](O)CO)[C@@H](O)[C@H]1O	-	-	.	.
O=C(Nc1ccc2nc3n(c(=O)c2c1)CCCCC3)c1cc([N+](=O)[O-])ccc1F	-	-	.	-
Cc1c(Cl)cccc1NC(=S)NC(=O)CCN1C(=O)c2ccccc2C1=O	16µM	?	-	-
CCc1[nH]nc2c1C(c1ccc(Br)s1)C(C#N)=C(N)O2 (centres undefined)	11µM	?	-	-
O=C(CNC(=S)NC(=O)c1cccs1)c1ccccc1	8.91µM	?	-	-
CCCCc1ccc(NC(=O)C(C)CC)cc1 (centres undefined)	1.41µM	3.98µM	-	-
Cc1ccccc1N1C(=O)c2sc3nc4c(c(=O)n3c2C1=O)CCC4	-	-	?	-
FC(F)(F)c1ccccc1NC(=S)N1CCN(c2ncccn2)CC1	13µM	-	-	-
CCCc1ccc(Oc2cn[nH]c2-c2ccc(O)cc2O)cc1	16µM	-	?	-
COc1cc(C(=O)NCCCNc2nc3cc(C)cc(C)c3cc2C#N)cc(OC)c1OC	?	-	-	-
CC1C(=O)NN=C1C(=O)N/N=C\C(Br)=C\c1ccccc1 (centres undefined)	1.3µM	1.6µM	-	-
Oc1ccc(Cl)cc1-c1cc(-c2ccco2)[nH]n1	3.55µM	12.6µM	-	-
CC(C)(C)OC(=O)NCCCCC1=CC2=CC(=O)C(C)(OC(=O)C3CCCC3)C(=O)C2=CO1 (centres undefined)	-	-	.	.
Cc1ccc(NC(=S)NCc2ccccc2)cc1[N+](=O)[O-]	?	?	-	-
C/C(=N\Nc1nc2ccccc2[nH]1)c1ccc2c(c1)OCO2	3.16µM	11.2µM	-	-
SMILES	RORg inh	VP16 counter	NPSR antag	B2AR arrestin
COc1ccc(NC(=O)/C(C#N)=C/c2ccc(-c3ccccc3C(=O)O)o2)cc1	-	-	.	-
CC1=C(C(=O)Nc2ccccn2)C(c2ccc(Cl)cc2)NC(=S)N1 (centres undefined)	-	-	-	-
Cc1ccc(SCCNC(=S)Nc2ccccc2)cc1	0.79µM	1µM	-	.
CC(C)OC(=O)CSc1nc2ccccc2s1	-	-	-	-
COc1ccc(C)cc1NC(=S)N1CCN(c2ncccn2)CC1	-	-	-	-
Cc1ccccc1NC1=C/C(=N\S(=O)(=O)c2ccc(C(=O)O)cc2)c2ccccc2C1=O	?	?	.	-
N#CC1=C(S)N(c2ccccc2)C(c2ccc(-c3cc(Cl)ccc3Cl)o2)NC1=O (centres undefined)	13µM	?	-	-
O=C(Nc1ccc(NC(=S)NC(=O)c2cccs2)cc1)c1ccccc1	7.9µM	16µM	-	-
Cc1cc(C)cc(NC(=S)N(CCN2CCCCC2)Cc2ccco2)c1	10µM	-[10 µM]	-	-
COc1cccc(-c2nnc(NC(=O)c3ccc(S(=O)(=O)N4CCOCC4)cc3)o2)c1	0.5µM	0.89µM	-	-
CCCCC(=O)NC(c1ccccc1OC)c1ccc2cccnc2c1O (centres undefined)	5.6µM	4.5µM	-	-
CCOc1ccc(CC(=O)NNC(=S)Nc2ccccc2)cc1Br	-	-	-	-
CC(C)c1nnc(NC(=O)CCS(=O)(=O)Cc2ccccc2)s1	-	-	.	-
CS(=O)(=O)c1ncc(Cl)c(C(=O)Nc2ccc(N3CCOCC3)cc2)n1	3.2µM	3.2µM	?	-
COC(=O)c1cc(=O)c(O)c2c(O)c(O)ccc2c1	-	-	.	.
COc1ccc([C@@H]2CC(=O)c3c(O)cc(O[C@@H]4O[C@H](CO)[C@@H](O)[C@H](O)[C@H]4O[C@@H]4O[C@@H](C)[C@H](O)[C@@H](O)[C@H]4O)cc3O2)cc1	-	-	.	.
NNC(=O)c1cc(-c2ccco2)[nH]n1	-	-	-	-
O=C(CNC(=S)NC(=O)c1cccc([N+](=O)[O-])c1)c1ccccc1	7.08µM	12.6µM	-	-
Cc1cccc(OCc2nc(-c3ccccn3)n[nH]2)c1	1.58µM	2.82µM	-	.
O=c1[nH][nH]c(=S)n1C1CCCCC1	11µM	?	-	-
Cn1cccc1C(=O)N1CCC[C@@]2(CCN(C(c3ccccc3)c3ccccc3)C2)C1	-	-	.	.
CCC(C)C(N)C(=O)O (centres undefined)	-	-	.	.
Cc1ccc(/C=C2\SC(=S)N(CCC(=O)NNC(=O)c3ccccc3O)C2=O)cc1	-	-	.	-
COc1ccc(CC2(C)OC(c3ccc(C)c([N+](=O)[O-])c3)=NN2C(C)=O)cc1 (centres undefined)	-	-	?	-
Cn1c(=O)n2n(c1=O)[C@H]1[C@H](O)[C@H]3O[C@@H]3/C(=N/OC[C@@H](O)COCc3ccco3)[C@@H]1CC2	-[10 µM]	-[10 µM]	.	.
SMILES	RORg inh	VP16 counter	NPSR antag	B2AR arrestin
Cn1ncc(Br)c1C(=O)NC(=S)N1CCN(c2ccccn2)CC1	6.31µM	11.2µM	-	-
Cc1ccc(-c2csc(N3CCN(c4ccc5nc(-c6ccncc6)n(CCN6CCCCC6)c5c4)CC3)n2)cc1	?	-	.	-
COc1cccc2oc(SC)cc(=O)c12	31.6µM	?	.	.
CCN(CC)CCOC(=O)c1ccc(NC(=O)CCCN2C(=O)S/C(=C/c3ccc(OC)cc3)C2=S)cc1	1µM	1.58µM	.	-
OC(CNCCCCNCC(O)C(F)(F)F)C(F)(F)F (centres undefined)	-	-	-	-
CC(=O)N1CCC[C@@]2(CCN(C(c3ccccc3)c3ccccc3)C2)C1	-	-	.	.
Cc1ccc(CNC(=O)C2(S(=O)(=O)c3ccccc3)CC=CC2)cc1	-	?	.	-
c1cc2c(cc1-c1cnc3n1CCC3)OCCO2	?	?	-	-
O=C(Nc1ccc(Cl)cc1F)C1CC(=O)N(Cc2ccco2)C1 (centres undefined)	.	.	.	-
CN1CCN(c2ccc(S(=O)(=O)N3CCOCC3)cc2NC(=O)CSCc2ccccc2)CC1	.	.	.	-
CC1CCCCN1S(=O)(=O)c1ccc(C(=O)Nc2nnc(C3CC3)o2)cc1 (centres undefined)	0.13µM	0.32µM	.	-
CC1CCN(c2nc(-c3ccccc3)c(C#N)c(=O)[nH]2)CC1	-	-	13µM	-
O=S(=O)(c1ccc(Cl)c(Cl)c1)c1snnc1-c1ccccc1	20µM	?	?	-
NC(=S)n1[nH]c(-c2ccccc2)c(N=Nc2ccccc2C(=O)N2CCOCC2)c1=O	2µM	-	-	-
COc1ccccc1CNC(=O)CCCC(=O)n1ncc2cc(C)ccc21	-	-	.	-
c1ccc(-c2ccncc2)nc1	.	.	.	-
CC[C@@H]1C(c2cccc(C)c2)=NN(c2ccc(Br)cc2)[C@H]1C(=O)N1CCOC1=O	-	-	.	.
